Inconclusive results are not listed. A call without a number means that no potency is given here. Calls of active or inactive are those of the source. Calls come from the whole dose curve; as a rule, active = well fitted inhibition curve with a large enough effect; inconclusive = small, poorly fitted or top-dose-only effect; inactive = no such curve, though single readings can be large or run the other way.
Assay: Primary qHTS for inhibitors of La Crosse Virus (LACV) - induced cell death in SH-SY5Y cells (AID 1508616)
Conditions: SH-SY5Y LACV cytopathicity rescue, ATP luminescence, 6 d; series mostly up to 4.29 µM
Text: Assay Provider: Karin Peterson Ph.D.
National Institute of Allergy and Infection Diseases, National Institute of Health
La Crosse Virus (LACV) is a California serogroup mosquito-borne arbovirus, family Peribunyaviridae, which is an endemic pathogen in North America and can induce a rare, life-threatening neurological disease in children. LACV was first isolated in the early 1960s, from a summer "rural encephalitis" case in La Crosse, Wisconsin, USA. Since then, LACV encephalitis cases have been found in more than twenty states, with most cases in the Mississippi and Ohio River basins. The life cycle of LACV is maintained between the vector, the eastern tree-hole mosquito Aedes triseriatus, and vertebrate hosts including eastern gray squirrels (Sciurus carolinensis) and chipmunks (Tamiasstriatus grinseus). […] Most LACV infections in humans are asymptomatic or induce mild clinical symptoms of fever, headache, lethargy and vomiting. However, in some cases LACV can cause severe neuroinvasive disease, including encephalitis, meningitis, and meningoencephalitis, requiring hospitalization. To date, there is neither a licensed vaccine nor a Food and Drug Administration (FDA) approved antiviral therapy available to prevent or treat LACV encephalitis. The primary treatment for viral encephalitis is palliative care due to the lack of therapeutics. In the current study, we conducted a screen of 4,096 FDA approved and bioactive small molecules against LACV, by screening for rescue of LACV-induced cell death in SH-SY5Y cells.
LACV-induced cytopathicity assay
SEQUENCE No. (1,2, 3, etc.); […] (e.g., Cells, Incubation, Reagent, etc.); VALUE and DESCRIPTION.
1. Reagent; 2 uL; Cell solution.
3. Compounds; 23nL; Compound library
4. Reagent; 12 uL; LACV virus
6. Reagent; 24 uL; ATPLite (PerkinElmer)
7. Time; 5 min; Room temperature
8. Detection; Luminescence; View
NOTES (numbers refer to sequence above)
1. Seed 6000 SH-SY5Y cells (ATCC CRL-2266) in 2 microL/well media (DMEM/F12 10% FBS, 1x L-Glutamine, 1x Pyruvate, 1x NEAA, 1x Pen/Strep) in 384-well assay plates (tissue culture treated, white, solid bottom).
2. Incubate at 37 degrees C with 5% CO2 for 24 hr.
3. Dispense 23 nL/well compounds in DMSO via pin transfer.
4. Dispense 12 microL/well of LACV (LACV/human/1978) in media at 0.01 MOI.
5. Incubate at for 6 days at 37C 5% CO2
6. Dispense 24 microL/well of ATPLite 1step Luminescence assay system (PerkinElmer).
7. Incubate for 5 min at room temperature.
8. Read luminescence signal (Viewlux plate reader, PerkinElmer). Data was normalized with DMSO control wells containing LACV as 0%, and DMSO control wells without virus as 100%.
Potency is the fitted concentration of half-maximal effect.

Row | Compound | Potency
1 | CC(=O)Oc1ccc(C(c2ccc(OC(C)=O)cc2)c2ccccn2)cc1 | inactive
2 | Cc1cccn2c(=O)c(-c3nnn[nH]3)cnc12 | inactive
3 | COC(=O)CCc1ccc(OCC(O)CNC(C)C)cc1 (stereo not given) | inactive
4 | CCCCCC=CCC=CCCCCCCCC(=O)OCC | inactive
5 | CC1=C(C(=O)O)N2C(=O)[C@@H](NC(=O)[C@H](N)c3ccc(O)cc3)[C@H]2SC1 | inactive
6 | COc1ccc(OC)c(C(O)CNC(=O)CN)c1 (stereo not given) | inactive
7 | COC(=O)[C@@H]1CC2=CC(=O)CC[C@]2(C)[C@@]23O[C@@H]2C[C@@]2(C)[C@@H](CC[C@@]24CCC(=O)O4)[C@H]13 | inactive
8 | Cc1c(C(N)=O)cc([N+](=O)[O-])cc1[N+](=O)[O-] | inactive
9 | O=C1c2ccccc2C(=O)C1c1ccccc1 | inactive
10 | CCOC(=O)c1cccc(N)c1 | inactive
11 | CCN(CC)C(=O)N1CCN(C)CC1 | inactive
12 | Cc1nc2n(c(=O)c1CCN1CCC(c3noc4cc(F)ccc34)CC1)CCC[C@H]2O | inactive
13 | C=C1C[C@H]2[C@@H]3C=C(C)C4=CC(=O)CC[C@]4(C)[C@H]3CC[C@]2(C)[C@@]1(OC(C)=O)C(C)=O | inactive
14 | CC(=O)Oc1ccc2c(c1)CC[C@@H]1[C@@H]2CC[C@]2(C)[C@@H](O)CC[C@@H]12 | inactive
15 | CNC(=O)CN(CCN(CCN(CC(=O)[O-])CC(=O)NC)CC(=O)[O-])CC(=O)[O-].O.[Gd+3] | inactive
16 | CC(C)(C)CC(C)(C)c1ccc(O)c(Cc2ccc(Cl)cc2Cl)c1 | inactive
17 | Cc1cccc(C)c1NC(=O)CN1CCN(CCCC(c2ccc(F)cc2)c2ccc(F)cc2)CC1 | inactive
18 | NC[C@H]1O[C@H](O[C@H]2[C@H](O)[C@@H](O[C@H]3O[C@H](CO)[C@@H](O)[C@H](N)[C@H]3O)[C@H](N)C[C@@H]2N)[C@H](N)[C@@H](O)[C@@H]1O | inactive
19 | CC(=O)OCC(=O)[C@@]1(O)[C@H](C)C[C@H]2[C@@H]3CCC4=CC(=O)C=C[C@]4(C)[C@@]3(F)[C@@H](O)C[C@@]21C | inactive
20 | CN(C(=O)CN(CCO)CC(=O)N(C)C(C)(C)Cc1ccccc1)C(C)(C)Cc1ccccc1 | inactive

Row | Compound | Potency
21 | CC[N+](CC)(CCNC(=O)C(=O)NCC[N+](CC)(CC)Cc1ccccc1Cl)Cc1ccccc1Cl | inactive
22 | COc1cc2c(cc1OC)C(=O)C(CC1CCN(Cc3ccccc3)CC1)C2 (stereo not given) | inactive
23 | COc1cc2c(cc1O)CC[C@@H]1[C@@H]2CC[C@]2(C)[C@@H](O)CC[C@@H]12 | 631 nM (active)
24 | CN1C2CCC1CC(OC(=O)c1c[nH]c3ccccc13)C2 (stereo not given) | inactive
25 | Clc1ccc2c(c1)CCc1cccnc1C2=C1CCNCC1 | inactive
26 | Nc1nc2ncc(CNc3ccc(C(=O)N[C@@H](CCC(=O)O)C(=O)O)cc3)nc2c(=O)[nH]1 | inactive
27 | C[C@]12CC[C@@H]3c4ccc(O)cc4CC[C@H]3[C@@H]1CC[C@@H]2O | inactive
28 | CC(=O)OCC(=O)[C@@]12N=C(C)O[C@@H]1C[C@H]1[C@@H]3CCC4=CC(=O)C=C[C@]4(C)[C@H]3[C@@H](O)C[C@@]12C | inactive
29 | COc1ccc(/C=C/C(=O)c2ccc(OC)cc2OC)cc1 | inactive
30 | C[C@@H]1CN(CCCn2c3ccccc3c3ccccc32)C[C@H](C)N1 | inactive
31 | CCCCC(=O)O[C@]1(C(=O)CO)CC[C@H]2[C@@H]3CCC4=CC(=O)CC[C@]4(C)[C@H]3[C@@H](O)C[C@@]21C | inactive
32 | CN=C(NC#N)NCCSCc1csc(N=C(N)N)n1 | inactive
33 | CC(=O)OCC(=O)[C@@]1(O)CC[C@H]2[C@@H]3CCC4=CC(=O)C=C[C@]4(C)[C@H]3[C@@H](O)C[C@@]21C | inactive
34 | N[C@@H](Cc1cnc[nH]1)C(=O)O | inactive
35 | COc1cc(-c2ccc(=O)[nH]n2)ccc1OC(F)F | inactive
36 | COC(=O)[C@H]1[C@H]2C[C@H]3c4[nH]c5ccccc5c4CCN3C[C@H]2CC[C@@H]1O | inactive
37 | CN=C(NC#N)Nc1ccc(C2=NNC(=O)CC2C)cc1 (stereo not given) | inactive
38 | CC(C)(C)NC(=O)[C@@H]1CN(Cc2cccnc2)CCN1C[C@@H](O)C[C@@H](Cc1ccccc1)C(=O)N[C@H]1c2ccccc2C[C@H]1O | inactive
39 | CC(C)(C(=O)c1cccnc1)c1cccnc1 | inactive
40 | CC(C)COC(=O)c1ccc(N)cc1 | inactive
